The campaign covered roughly 360,000 compounds. About 3,100 (0.86%) were called active. The entries come from a sample that favours actives as a whole. Unmarked numbers belong to inactive results.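 The calls were made as follows: active = at least 50% inhibition at 5 µM, scaled per plate between neutral and stimulator controls; inactive = the rest.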
Assay: inhibitors of PAF-induced NF-kB signaling, primary screen, cell-based, GFP fluorescence, uHTS (AID 588850);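 also: PAF is a Pseudomonas aeruginosa culture filtrate used as stimulus; plate controls were PAF-stimulated DMSO wells for no effect and unstimulated DMSO wells for full effect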
Settings: KKLEB NF-kB-GFP reporter, GFP fluorescence overnight, at 5 µM, stronger effect = higher value

Compound | inhibition
COc1ccc(N(C(=O)c2snc(C(N)=O)c2N)C(C(=O)NC2CCCC2)c2ccco2)cc1OC (configuration not stated) | 6.4%
Cc1nnc(SCCCCSc2nnc(C)c(=O)[nH]2)[nH]c1=O | 6.2%
COc1cccc(CC(=O)N2CCCC(CCC(=O)N3CCN(c4ccccn4)CC3)C2)c1 (configuration not stated) | 12.7%
CCOC(=O)c1c(-c2ccccc2)oc2cc(Br)c(O)c(C=O)c12 | 68.5% (active)
COc1cccc2c1C(=O)c1c(O)c3c(c(O)c1C2=O)CC(O)(C(C)=NNC(=O)c1ccc(Cl)c(Cl)c1)CC3OC1CC(N)C(O)C(C)O1 (configuration not stated) | 81.2% (active)
Oc1ccc(Br)cc1/C=N/Nc1ccccn1 | 107% (active)
O=c1[nH]c2ccccc2n1C1CCN(CCOc2ccccc2)CC1 | -0.9%
COc1ccc(S(=O)(=O)N2CCN(CC(=O)N3CCNC3=O)CC2)cc1OC | 0.2%
CCOc1ccc(NC(=O)CSc2ncnc3c2sc2ccccc23)cc1 | 5.6%
COC(=O)C1=C(C)N(C)C(=O)NC1c1ccc([N+](=O)[O-])o1 (configuration not stated) | 1.5%
CN(CC(=O)NNC(=O)CNC(=O)c1ccccc1Cl)S(=O)(=O)c1ccc(Cl)cc1 | 60.5% (active)
Cc1nc(C(F)(F)F)ccc1C(=O)N1CCC1(C)C(=O)NS(=O)(=O)c1ccc(F)cc1F (configuration not stated) | 0.2%
COc1cccc(NC(=O)COC(=O)c2ccc3ccccc3n2)c1 | 3.6%
CCN1C(=O)c2cccc3c(S(=O)(=O)Nc4ccccc4O)ccc1c23 | -71.5%
CCNC(=O)C1CCCN(C(=O)c2cc(F)ccc2C)CC1 (configuration not stated) | -17.2%
CCc1nc2c(OCCc3cccc(OC)c3)cccn2c1N(C)C(=O)c1ccc(C)cc1 | 5.8%
O=C(CSc1ncnc2scc(-c3ccccc3)c12)NCc1ccc2c(c1)OCO2 | 13.3%
O=C(Nc1cc(S(=O)(=O)N2CCCCC2)ccc1Cl)C1COc2ccccc2O1 (configuration not stated) | 24.5%
CC(=O)N1CCC(C(=O)OCc2ccc(Cl)cc2)(c2ccccc2)CC1 | -6.8%
O=C(Nc1ccc(S(=O)(=O)N2CCCCCC2)cc1)c1c(F)cccc1F | -20.3%
C=CC(=O)Nc1ccc(Nc2ccnc(Nc3ccc(N4CCN(C)CC4)cc3)n2)cc1 | 55.6% (active)
COC(=O)Cc1c(O)ccn(Cc2cccc(C(F)(F)F)c2)c1=O | -7.8%

Compound | inhibition
Nc1ncnc2c1ncn2[C@@H]1O[C@H](C(=O)N2CCSC2)[C@@H](O)[C@H]1O | 4.9%
O=C(Nc1ccc(Cl)cc1)Nc1nnc(/C=C/c2ccccc2)s1 | 51.2% (active)
Cc1nn(C(C)C(=O)N2CCOCC2)c(=O)c2nn(-c3ccccc3)c(C)c12 (configuration not stated) | 1.5%
COc1ccc(CCNC(=O)Nc2ccc3c(c2)c(=O)n(C)n3C)cc1OC | 14.5%
CC(=O)Nc1ccc(NC(=O)C(C)OC(=O)c2ccccc2C(=O)c2ccc(Cl)c([N+](=O)[O-])c2)cc1 (configuration not stated) | 81.1% (active)
COc1ccc(-c2cc(C(F)(F)F)nc(S(C)(=O)=O)n2)cc1OC | 90.7% (active)
COc1cc(OC)c(C(=O)NNC(=O)c2ccc(NS(=O)(=O)c3cccs3)cc2)cc1OC | 0.1%
Cc1cn(C2CC(O)C(CO)O2)c(=O)n(CCCc2ccccc2)c1=O (configuration not stated) | 1.7%
O=C(CNC(=O)N1CC(=O)Nc2ccccc21)Nc1ccc(Br)cc1F | -4.5%
CC(C)C(C)(C#N)NC(=O)CSc1nc2scc(-c3ccccc3)c2c(=O)[nH]1 (configuration not stated) | 9%
Cn1c(SCC(=O)NC2CCCCC2)nnc1-c1ccc(N)cc1 | 3.7%
CCOC(=O)N1CCN(C(=O)c2nn(-c3ccc(C)cc3)c(=O)c3c2c2ccccc2n3C)CC1 | -7.7%
COc1ccc(-c2cc(C3CCN(c4ncccc4[N+](=O)[O-])CC3)[nH]n2)cc1 | 18.1%
NC(=O)COc1ccccc1C(=O)NC12CC3CC(CC(C3)C1)C2 | 3.5%
COc1ccc(/C=C/C(=O)c2c(O)cc(OC)cc2OC)cc1 | -12.9%
O=C1c2ccccc2NC(c2ccccc2O)N1NS(=O)(=O)c1ccccc1 (configuration not stated) | -6.3%
CC(=O)c1cccc(-c2cnc3c(NC=O)cc(-c4ccc(N(C)C)cc4)cn23)c1 | 29.8%
O=C(CCc1ccc(O)cc1)NN=Cc1cc(Br)ccc1O | -5%
O=C1CCC(Cc2ccccc2)N1 (configuration not stated) | 11.2%
C=CCn1c(C2CC(=O)N(c3ccc(C)cc3)C2)nc2ccccc21 (configuration not stated) | -16.5%
CC(C)CC1(C(=O)NCc2ccccn2)C=CCN1C(=O)c1ccccc1 (configuration not stated) | -3.1%
CN1CCN(c2cc(=O)n(-c3ccc(Cl)cc3)c(=O)[nH]2)CC1 | 16.6%

Compound | inhibition
COC(=O)c1ccc(C(=O)OC)c(NC(=S)N2CCN(c3cc(Cl)ccc3C)CC2)c1 | 0.4%
Cc1cc(C)nc(S/C=C/C(=O)c2ccccc2)n1 | 71.8% (active)
Cn1cnnc1SCC(=O)Nc1ccc(N2CCOCC2)cc1 | -8.2%
Cc1cc(OCC(=O)N2CCN(c3ncccn3)CC2)ccc1Cl | 1.3%
O=C(NNC(=O)c1ccccc1O)c1ccccc1O | 61.7% (active)
O=C1C=CC(=O)N1c1ccc(N2CCCCC2)cc1 | 67% (active)
NC(=O)C[n+]1cccc(C(N)=O)c1 | 0.4%
COc1ccc(C(=NN)c2ccc(OC)cc2)cc1 | -2.7%
CCCCC(CC)CNCc1cccn1CCN1CCOCC1 (configuration not stated) | -18.7%
Cc1ccc(/C=N/NC(=O)COc2ccccc2-c2ccccc2)cc1 | 51.1% (active)
O=C(Nc1ccc(Cl)cc1)c1csc([C@@H]2O[C@H](CO)[C@H](O)[C@H](O)[C@H]2O)n1 | 13%
COc1ccccc1C(=O)Nc1ccc(Nc2ccccc2)cc1 | 6.4%
CCC(=O)N(Cc1cc2ccccc2[nH]c1=O)c1ccc(OC)cc1 | -0.6%
COc1cc(C(=O)N/C(=C\c2cn(C)c3ccccc23)C(=O)N2CCOCC2)cc(OC)c1OC | -23.4%
O=[N+]([O-])c1cc(S(=O)(=O)Nc2cccc(Cl)c2)ccc1N=Nc1c(O)[nH]c2ccccc12 | 80% (active)
COCCCNc1ccn2nc(-c3ccc(CC(C)C)cc3)cc2n1 | -77.9%
CC(=O)N(Cc1cc(=O)[nH]c2ccccc12)c1ccc(C)cc1C | 10.4%
Cc1ccc(Cc2c(-c3ccccc3)nc3ccc(Cl)cn23)cc1 | 20.8%
O=S(=O)(c1ccc(-c2ccno2)s1)N1CCCCC1 | 7.2%
O=C(CSc1nnc(-c2ccoc2)o1)N1CCOCC1 | -7.3%
CC(=O)OCC(COC(C)=O)OC(C)=O | -7.3%
NCCCCC(C(=O)O)N(C(=O)OCc1ccccc1)C(=O)OCc1ccccc1 (configuration not stated) | 1.1%

Compound | inhibition
O=C(CSc1nc(C2CC2)nc2ccccc12)Nc1ccc2c(c1)OCCO2 | 42.7%
CCn1ncc(Br)c1C(=O)Nc1cc(C)ccc1F | 4.3%
COc1ccc(NC(=O)c2sc3nc(C)nc(N4CCN(c5ccccn5)CC4)c3c2C)c(OC)c1 | 53.3% (active)
CN(CC(=O)NCCc1ccccn1)S(=O)(=O)c1ccc(Cl)cc1 | -8%
CC1(C(=O)O)CCN1C(=O)/C=C/c1ccccc1 (configuration not stated) | 11.9%
COC(=O)[C@@H]1C[C@H]2CC[C@H](O)C[C@H]2N1Cc1ccc(N2CCN(C)CC2)cc1 | 0.1%
CC(NC(=O)c1cc2cc(Cl)ccc2oc1=N)c1ccccc1 (configuration not stated) | 23.8%
COC(=O)CNC(=O)C(CCSC)NC(C)=O (configuration not stated) | -2.1%
Cc1ccccc1C(CC(=O)c1cccs1)C(C#N)C#N (configuration not stated) | 83.8% (active)
CC(NS(=O)(=O)c1ccccc1)c1n[nH]c(=S)n1-c1ccccc1 (configuration not stated) | -11.4%
COc1ccc(CC(=O)c2ccc(O)cc2O)cc1OC | -7.8%
COc1cc2c3c(c1)/C(=C1/SC(=S)NC1=O)C(=O)N3C(C)(C)C=C2C | 50.7% (active)
O=C(CSc1ccccc1)Nc1nnc(/C=C/c2ccccc2)s1 | 22.7%
Cc1ccc2nc(-c3ccco3)c(Cc3cccc(Cl)c3)n2c1 | 2.7%
Cc1c(C)c2ccc(OCC(=O)N3CCN(c4cccc(Cl)c4)CC3)cc2oc1=O | 63.5% (active)
NS(=O)(=O)c1cccc(NC(=O)COC(=O)c2cc([N+](=O)[O-])ccc2N2CCCC2)c1 | 5.8%
CCNc1nc(N)nc(Oc2ccc(OCC)nn2)n1 | -19.3%
COc1cc(NC(=O)c2ccccc2NS(=O)(=O)c2ccc(Cl)s2)cc(OC)c1 | 49.7%
COc1ccc(NC(=S)N2N=CCC2c2ccccc2)cc1 (configuration not stated) | 5.1%
CN(CC(=O)O)S(=O)(=O)c1ccc2oc3ccccc3c2c1 | -19.3%
CC(C)NS(=O)(=O)c1ccc(CCC(=O)N2CCOCC2)cc1 | 5%

From PubChem BioAssay AID588850 (Sanford-Burnham Center for Chemical Genomics, 2011)
